Data published in ChEMBL document CHEMBL3988442, “University of Dundee, Small-Polar-MMV Screening Library” (2021).

Columns and labels:
[1] = target: T1, Aspartate--tRNA(Asp/Asn) ligase (Mycobacterium tuberculosis (strain ATCC 25618 / H37Rv)) (UniProt P9WFW3); test: Assay for Asp RNA synthetase-1 from Mycobacterium tuberculosis; assay type: functional; parameters: scale not given: direction of the effect not stated beside the values; conditions: 30 µM; further: in the data most compounds retested in dose-response had high values
T1 sequence (whole entry): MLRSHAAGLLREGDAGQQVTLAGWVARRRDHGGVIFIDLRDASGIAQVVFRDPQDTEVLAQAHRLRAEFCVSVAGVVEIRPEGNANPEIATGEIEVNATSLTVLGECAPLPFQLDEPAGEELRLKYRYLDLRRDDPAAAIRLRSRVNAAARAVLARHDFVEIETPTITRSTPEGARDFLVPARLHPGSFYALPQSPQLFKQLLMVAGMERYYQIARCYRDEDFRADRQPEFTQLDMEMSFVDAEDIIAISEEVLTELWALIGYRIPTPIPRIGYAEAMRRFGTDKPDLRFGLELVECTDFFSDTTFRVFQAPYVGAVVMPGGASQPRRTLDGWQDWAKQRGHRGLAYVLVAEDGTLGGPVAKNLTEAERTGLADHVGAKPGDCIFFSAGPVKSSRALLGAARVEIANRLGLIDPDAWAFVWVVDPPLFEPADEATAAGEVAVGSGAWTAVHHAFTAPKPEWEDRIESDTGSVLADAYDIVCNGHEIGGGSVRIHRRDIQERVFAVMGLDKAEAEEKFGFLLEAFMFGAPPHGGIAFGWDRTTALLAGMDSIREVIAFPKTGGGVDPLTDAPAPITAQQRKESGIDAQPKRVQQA

[2] = target: Shiga toxin 2 (Escherichia coli O157:H7) (UniProt P09385+P09386); test: E. coli 0.157:H7 Shiga Toxin SOP - stx2 screening assay; assay type: functional; parameters: scale not given: direction of the effect not stated beside the values; conditions: 30 µM

Compound | Percent Effect [1] [%] | Percent Effect [2] [%]
CC(CCc1ccccc1)NC(=O)Nc1cnn(CC(N)=O)c1 (stereo not given) | 2.84 | -44.2
Cc1nn(C)c(Cl)c1CNCc1ccc(OCC(N)=O)cc1 | -2.25 | -17.5
Nc1nc(CCC(=O)N2CCOC(CC3CCCCC3)C2)cs1 (stereo not given) | -4.71 | 19
Cc1nc(CN2CCCC2c2c(C)nn(C)c2Cl)no1 (stereo not given) | -3.26 | 18.6
Cn1ccc(CN2CCC(COC3CCCC3)CC2)cc1=O | -0.509 | -19.3
Cc1cc(C(=O)N2C[C@@H]3[C@@H](C2)OCC(=O)N3CC2CC2)no1 | 9.42 | -55.2
CCc1cnc(CN2CCCC2c2noc(C3CC3)n2)o1 (stereo not given) | 2.19 | 19.7
CN(C)C(=O)N1CCc2c(CNc3ncccn3)cncc2C1 | 0.757 | -10.5
CCNC(=O)c1nc2c(s1)CCCN2S(C)(=O)=O | 7.8 | -17.3
CCOCC1CN(C(=O)CS(C)(=O)=O)Cc2cnn(C)c21 (stereo not given) | 1.19 | -6.98
Cc1nn(C)c(C)c1C1CCCN1C(=O)CCNc1ncccn1 (stereo not given) | 6.63 | 13.4
CC(C(=O)N1CCCN(c2ccc(C#N)cc2)CC1)n1ccnc1 (stereo not given) | -2.92 | 4.39
Cc1ncsc1CCC(=O)NCc1cc2n(n1)CCN(C(=O)N(C)C)C2 | -4.32 | -29.5
CN1CCN(c2ncc3c(=O)n(-c4cccc(F)c4)c(=O)[nH]c3n2)CC1 | 11.2 | -20.7
Cc1ncc2c(n1)CN(CCCc1nc3ccccc3o1)CC2 | 6.8 | -10.6
CN(C)C(=O)COC[C@]12COC[C@H]1CN(Cc1ccoc1)C2 | -2.38 | -7.04
O=C1CN(Cc2nnc(-c3ccccc3Br)o2)CCN1 | -4.51 | -24.1
COc1cccc(N2CCN(CC(O)c3ccc(C)cc3)CC2)c1 (stereo not given) | 8.45 | 10.4
CC(C)NC(=O)NCCCc1cc(N)n(-c2ccccc2)n1 | -8.28 | -2.61
CCc1c(C)nn(CCNC(=O)C2CCCN(C(=O)N(C)C)C2)c1C (stereo not given) | -4.11 | 20
Cc1cc(C)nc(NC(=O)C(C)Oc2ccc3c(c2)OCO3)n1 (stereo not given) | 12.6 | -50
COc1ncccc1C(=O)N1CCC(c2nnc(C3CC3)o2)CC1 | 3.02 | 0.085
Cc1nc(CN2CCCC(CCc3c(F)cccc3F)C2)c[nH]1 (stereo not given) | -1.36 | -14.3
CCOC(=O)CCC(=O)N1CCC(Oc2ccc(C(F)(F)F)cn2)CC1 | -1.91 | 12.6
CCc1ccc(CN2CCC3(CC2)NC(=O)CC3c2ccncc2)o1 (stereo not given) | 7.7 | -9.95

Compound | Percent Effect [1] [%] | Percent Effect [2] [%]
Cc1ccccc1C(=O)CN1C(=O)c2ccccc2CS1(=O)=O | 0.881 | -11.1
Cc1ccc(=O)n(CC2(O)CCN(Cc3cnc(C)nc3)CC2)n1 | 1.71 | 5.87
Cc1ccc(-c2nc(CNCC3CN(C)CCO3)cs2)o1 (stereo not given) | 1.27 | -23.7
Cc1cccc(C(=O)N(C)Cc2cc(Br)cs2)n1 | -0.0599 | -8.77
CCOc1cc(C(=O)N2CCCC(c3cc(C(N)=O)[nH]n3)C2)ccn1 (stereo not given) | -1.21 | 25.9
CC(NC(=O)NCC1(O)CCC1)c1ccc(OCC2CC2)c(F)c1 (stereo not given) | -6.14 | -4.99
CCn1ncc(CN2CCc3c(nc(-c4cccnc4)[nH]c3=O)C2)c1C | -5.25 | -14.2
CCS(=O)(=O)N1C[C@H]2CN(Cc3cccnc3)C(=O)[C@H]2C1 | 3.48 | -32.6
Cc1nnc(NC(=O)NCc2cccnc2N(C)C)s1 | -2.76 | -16.1
Cc1ccc(C)c(CNC(=O)NC(C)(C(=O)O)c2ccco2)c1 (stereo not given) | 4.16 | 17
CN(Cc1ccccc1F)C(=O)CS(=O)(=O)Cc1ccc(Cl)c(Cl)c1 | 2.16 | 37
CCOC1CCN(C(=O)c2cnn(-c3ccccc3Cl)c2)CC1 | 2.29 | 28.9
COc1ccc(CN(Cc2cncn2C)CC2CCCO2)c(OC)c1 (stereo not given) | 7.91 | 11.4
Cn1ncc2c1NC(=O)CC2c1ccc(O)cc1 (stereo not given) | 0.0331 | -13.8
Cc1cnn(CCC(=O)N2CCN(c3nc(C)cs3)CC2)c1 | -4.11 | -15.5
O=C(c1ccc2c(c1)CCCC2)N1CCOCC1c1ncon1 (stereo not given) | -2.09 | 0.194
CC(C)Cc1cc(C(=O)NCc2nnc[nH]2)[nH]n1 | 1.11 | 2.04
Cc1cnn(CCNCC(O)COc2ccc(C#N)cc2)c1 (stereo not given) | 1.2 | -30.5
CN(Cc1ncc[nH]1)CC(c1cccs1)N1CCOCC1 (stereo not given) | -3.41 | 4.34
O=C(O)c1cc(-c2cccnc2)cc(S(=O)(=O)N2CCCCCC2)c1 | -3.5 | 11.4
CCN(Cc1cccc(Cl)c1)Cn1nc(C)c2c(C)onc2c1=O | -2.62 | 21.7
CCN(CCn1cccn1)Cc1nc(-c2cccs2)oc1C | -0.251 | 7.38
CCOCC1CN(C(=O)N(C)C)Cc2nn(C)cc21 (stereo not given) | 7.75 | -4.03
CC(C)Cc1ccc(S(=O)(=O)Nc2ccc(=O)n(C)c2)cc1 | 30.2 | -23.8
O=C(c1ccc[nH]1)N1CCN(CC2CCOc3ccccc3C2)CC1 (stereo not given) | 4.96 | -20.9

Compound | Percent Effect [1] [%] | Percent Effect [2] [%]
CCN1CCn2c(C)cnc2C12CCN(C(=O)c1ccc(Cl)cc1)CC2 | 2.04 | 8.49
CN(C)S(=O)(=O)N1CCC(Oc2ccc(C#N)cc2)CC1 | 0.641 | -1.14
c1ccc(CN2CC[C@@H]3O[C@H](COCc4ccncc4)CC[C@@H]32)nc1 | -0.574 | -18
CNC(=O)C1(CCCc2ccncc2)CCCN1 (stereo not given) | 4.78 | 1.85
O=C(NCC(Cc1cccc(F)c1)N1CCCC1=O)c1ccccc1 (stereo not given) | -2.27 | -0.947
O=C(NCC(F)(F)F)C1CSCN1S(=O)(=O)c1ccc(F)cc1 (stereo not given) | -3.86 | -29.9
Cc1ncccc1OC1(C(=O)NCCNc2ccccc2)CCNCC1 | -0.792 | 6.67
CCNc1cc2c(nn1)CCN(C(=O)c1ccnc(N(C)C)c1)C2 | 0.611 | 3.23
Cc1cccnc1CNc1cc(N2CCCC2CO)ncn1 (stereo not given) | -4.52 | -6.27
c1ccc2c(N3CCCC3Cn3cccn3)ncnc2c1 (stereo not given) | 0 | -23.1
CN1C(=O)C(C)(C)COc2cc(NS(=O)(=O)Cc3ccccc3)ccc21 | -4.77 | 14.9
CS(=O)(=O)N1CC[C@H]2C[C@@H](C(=O)N3CCOCC3)O[C@@H]2C1 | 2.65 | 5.94
CCc1nc(CN(C)CC(c2cccs2)N2CCOCC2)no1 (stereo not given) | -4.22 | -5.08
c1cnn(-c2ccc(CN3CCOC(Cn4cncn4)C3)cc2)c1 (stereo not given) | 4.05 | 9.62
CCC(O)CN1CCN(C(=O)c2cccn2Cc2ccccc2)CC1 (stereo not given) | -0.0571 | 16.8
O=C(c1cccc(CNCC2CNc3ccnn3C2)c1)N1CCCC1 (stereo not given) | -1.15 | -3.83
c1ccc(OCC2CC3(CCN(Cc4ccncc4)CC3)CO2)nc1 (stereo not given) | 1.19 | -30.5
Cn1cnc2c1C(COCC1CC1)CN(Cc1ccsc1)C2 (stereo not given) | 5.14 | -1.62
CC(C)CCN1Cc2c(C(=O)O)ncn2-c2ccccc2S1(=O)=O | -0.474 | -10.7
COc1ccc(CN2CCC3(CC2)CCN(CC(C)C)C3=O)cc1 | -3.87 | 3.87
CC1c2ncc(CNC(=O)C3CC3)n2CCN1Cc1cnn(C)c1 (stereo not given) | 7.02 | -27.6
Cc1ccc(CNC2CCN(CCc3ccncc3)CC2)cc1C | -5.11 | -49.6
O=C(Nc1cccc2c1CCCC2)C1CCCN1c1nccs1 (stereo not given) | 2.28 | -43.4
CCOc1cccc2c1OCC(C(=O)NS(=O)(=O)Cc1ccccc1)=C2 | -0.211 | 23.7
Cn1cnc2c1CCN(CCCOc1ccc(C#N)cc1)C2 | -4.46 | -24.8

Compound | Percent Effect [1] [%] | Percent Effect [2] [%]
CC(C)c1noc(C(C)N2CCN(Cc3ccsc3)CC2)n1 (stereo not given) | -3.93 | 27.9
Cc1ccc(C(O)CNC(=O)NCc2nc(C)cs2)cc1 (stereo not given) | -0.636 | 1.54
Cc1cc(C(=O)N2CCc3nnc(N)cc3C2)c(C)n1C1CC1 | 7.93 | -1.08
Cc1ccc(N2CCN(C(=O)COc3ccccc3)CC2)nn1 | -1.15 | -66.5
COCCN1C(=O)[C@]2(CC[C@@H]3CN(C(=O)NC4CCCC4)C[C@@H]32)N=C1C | 0.379 | -4.86
Cc1cc(C)n(CC2CCCCN2Cc2cscn2)n1 (stereo not given) | -3.34 | 25.2
O=C(c1cnccn1)N1C[C@@H]2CC[C@H](C1)N(C(=O)Cc1ccsc1)C2 | -3.45 | -38.6
Cc1ccc(C(=O)N2CCn3cc(CN4CCCCC4)nc3C2)o1 | 8.53 | -27.2
CSCc1cccc(S(=O)(=O)N2CCSCC2)c1 | 0.639 | 0.0259
CC(=O)N1CCOC2(CCN(C(=O)c3cnoc3C)CC2)C1 | -1.11 | 4.56
Cn1cc(C(=O)N[C@@H]2CN(Cc3cccs3)[C@@H]3CCCO[C@@H]32)cn1 | 1.75 | -2.87
O=C(c1ccsc1)N1CC[C@H]2C[C@@H](c3nnc(C4CC4)o3)O[C@@H]2C1 | 0.51 | -18.9
CCc1noc(C)c1C(=O)N(C)Cc1ncc(C)c(OC)c1C | -1.73 | 16.8
CNC(=O)[C@@H]1C[C@H]2CN(C(=O)c3ccco3)C[C@H]2N1C | -1.4 | -6.39
c1cncc(N2CCOCC3(CCCN(c4nncs4)C3)C2)c1 (stereo not given) | 2.36 | -5.55
O=C(NCc1cn2c(n1)CN(CC1CCOCC1)CC2)C1CCC1 | 0.662 | -18.2
Cc1nc(Nc2ncccn2)cc(C2CCCN2CC(C)C)n1 (stereo not given) | -0.75 | 13.5
COCCc1noc(CN2CCCCC2Cn2cc(C)cn2)n1 (stereo not given) | -2.46 | 9.7
c1ccc(Oc2cc(CNCC3CNc4ccnn4C3)ccn2)cc1 (stereo not given) | -8.46 | -36.5
CN1CCC/C1=N\S(=O)(=O)c1ccc(NC(=O)c2ccc(F)cc2)cc1 | 4.61 | -109
COc1cccc(COCC(O)CN2CC(n3cccn3)C2)c1 (stereo not given) | -2.41 | 16.5
COCCO[C@@H]1CCN(C(=O)c2ccc(C)o2)[C@@H]1Cc1cccnc1 | -0.436 | -14.3
COc1cc(/C=C/c2ncc(C(=O)O)s2)cc(Cl)c1O | -0.0437 | -52.2
CCN(CC)C(=O)C(c1ccccc1)N1CCn2c(C)nnc2C1 (stereo not given) | -4.06 | 4.2
Cc1cc(C)c(CNC(=O)N2CCN(c3ncccn3)CC2)c(=O)[nH]1 | -0.7 | -6.87
